This passage reports binding response (% of control) results from PubChem BioAssay AID1415 (NMMLSC, 2008).

The campaign covered roughly 220,000 compounds. About 710 (0.32%) were called active. No stated cut-off is given here; in the data, active means binding response below about 49% or above about 150%; inactive means in between. Many of the other results were omitted from the sample, so actives are more common in it than they were.

In the experiment the target is Guanine nucleotide-binding protein G(o) subunit alpha (Homo sapiens) (UniProt P09471). Put plainly: RGS4-Galphao interaction inhibitors and enhancers – biochemical, multiplexed bead flow cytometry, primary screen (AID 1415).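 Further: fluorescent Galphao activated with aluminum fluoride binding bead-coupled RGS4.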 The following applies: at 10 µM, actives lie on both sides. (Flow cytometry measures light scatter and fluorescence of single cells or particles in a stream.)
Sequence of Guanine nucleotide-binding protein G(o) subunit alpha (Homo sapiens) (P09471 whole entry, looked up): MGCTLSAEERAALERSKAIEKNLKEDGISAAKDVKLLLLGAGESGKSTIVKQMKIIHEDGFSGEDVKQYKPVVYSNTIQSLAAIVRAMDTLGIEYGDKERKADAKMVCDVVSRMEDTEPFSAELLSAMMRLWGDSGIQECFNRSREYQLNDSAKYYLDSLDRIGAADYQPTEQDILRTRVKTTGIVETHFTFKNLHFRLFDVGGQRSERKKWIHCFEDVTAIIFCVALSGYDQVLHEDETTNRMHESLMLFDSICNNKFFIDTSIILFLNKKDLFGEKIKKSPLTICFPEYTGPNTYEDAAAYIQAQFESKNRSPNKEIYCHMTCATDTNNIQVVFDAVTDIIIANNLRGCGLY
With `CCOc1ccc(NC(=O)CSc2ncnc3c2sc2ccccc23)cc1`, the binding response (% of control) is 103% (inactive). `Cc1nc(NNC(=O)c2ccccc2)cc(-c2ccccc2)n1`: the binding response (% of control) was 101% (inactive). `COc1cccc2cc(/C(C)=N/NC(=O)c3ccco3)oc12`: the binding response (% of control) is 98% (inactive). In the case of `Cc1ccc(NC(=O)c2oc(=O)c3ccccc3c2-c2ccccc2)c(C)c1` it was 105% (inactive); in that of `CC(Oc1ccccc1)C(=O)Nc1oc(-c2ccco2)c(-c2ccco2)c1C#N` (configuration not stated), 96.1% (inactive); in that of `CCOC(=O)C1Sc2[nH]c(=O)sc2C(c2ccc(Cl)cc2)C1C(=O)OCC` (configuration not stated), -41.2% (active). In the case of `CCn1c(=N)n(CC(=O)c2cccc(OC)c2)c2ccccc21` it was 98.3% (inactive). In the case of `O=C(CSC1=NCCS1)Nc1nc(-c2ccccc2)cs1`, the binding response (% of control) was 83.7% (inactive). `COc1ccc(C)cc1S(=O)(=O)N(CC(=O)Nc1cccc([N+](=O)[O-])c1)c1ccc(C)cc1`: the binding response (% of control) was 87.7% (inactive). With `O=C(Cc1c[nH]c2ccccc12)OCCOC(=O)Cc1c[nH]c2ccccc12`, the binding response (% of control) is 97.3% (inactive). The figure for `Cc1ccc(S(=O)(=O)CC(=O)Nc2c(C)n(C)n(-c3ccccc3)c2=O)cc1` is 97.9% (inactive); for `NC(=O)[C@H]1CC2(CC(c3cccc(NC(=O)[C@H]4CCC(=O)N4)c3)=NO2)CN1C(=O)c1ccccc1C(=O)c1ccccc1` (some centres not stated) it is 101% (inactive). Turning to `CCOc1ccccc1NC(=O)c1cc(S(=O)(=O)N2CCC3(CC2)OCCO3)ccc1F`, the binding response (% of control) is -0.18% (active). Consider `CC(C(=O)O)n1cnc2sc3c(c2c1=O)CCCC3` (configuration not stated), for which the binding response (% of control) was 94.7% (inactive). In the case of `Cc1nc2cc(NC(=O)Nc3cccc(F)c3)ccc2n1C` it was 91.6% (inactive).

For the compound `CCOC(=O)c1c(C)[nH]c(C2=NNC(=NC(C)COC)SC2)c1C` (configuration not stated), the binding response (% of control) was 92.4% (inactive). In the case of `O=C(CCc1ccccc1)NNC(=O)c1ccc(Br)cc1` it was 109% (inactive); in that of `O=C(O)CCCCCNc1ncnc2ccc(Br)cc12`, 98% (inactive). With `COCCCNC(=O)CN1CCN(Cc2ccccc2Cl)C1=O`, the binding response (% of control) was 103% (inactive). For `CC(C)=CCC/C(C)=C/C(=O)O`, the binding response (% of control) is 92.6% (inactive).

`O=C(CN1CCN(c2ccc(Cl)cc2)CC1)N1CCCC1`: the binding response (% of control) was 104% (inactive). For `Cc1cc(NC(=O)OC(C)C)ccc1-c1ccc(NC(=O)OC(C)C)cc1C`, the binding response (% of control) was 96.1% (inactive). `Cc1c(S(=O)(=O)NCc2ccccc2)c(=O)n(C)c(=O)n1C`: the binding response (% of control) is 103% (inactive).

With `CC(=O)NS(=O)(=O)c1ccc(NC(=O)C2C3C=CC(C3)C2C(=O)O)cc1` (configuration not stated), the binding response (% of control) is 101% (inactive).

`O=C(CCCCCn1c(=O)[nH]c2ccccc2c1=O)NCCc1c[nH]c2ccccc12`: the binding response (% of control) was 100% (inactive). As for `CCCn1c(SCC(=O)N2CCc3ccccc32)nnc1-c1ccncc1`, the binding response (% of control) is 99.9% (inactive).

As to `CN(C)c1ccc(/C=N/NC(=O)c2ccc(Cn3cc(Br)cn3)o2)cc1`, the binding response (% of control) was 98.7% (inactive). In the case of `CC(=O)Nc1nc(N(C)C)nc(N(C)C)n1` it was 14.5% (active); in that of `O=C(CNCc1cccs1)Nc1cc(S(=O)(=O)N2CCCC2)ccc1Cl`, 103% (inactive). Turning to `C#CCO[C@@H]1C[C@H](n2cnc3c(=O)[nH]c(NC(=O)C(C)C)nc32)O[C@@H]1CO`, the binding response (% of control) is 81.4% (inactive). Take `Cc1ccc(OCC(=O)Nc2nnc(-c3ccco3)s2)cc1`: the binding response (% of control) is 102% (inactive). Turning to `CCN(CC)CCOc1ccc2c(c1)C(=NNC(=O)c1ccccn1)c1cc(OCCN(CC)CC)ccc1-2`, the binding response (% of control) is 172% [activator] (active). Take `Cc1ccc(S(=O)(=O)NCC(=O)OCC(=O)N2CCc3ccccc32)cc1`: the binding response (% of control) is 204% [activator] (active). The figure for `O=C(CSc1nnc(-c2cccs2)n1Cc1ccccc1)N1CCc2ccccc2C1` is 99.4% (inactive); for `CCOC(=O)C1C(c2ccc(Cl)cc2)NC(=S)NC1(O)C(F)(F)F` (configuration not stated) it is 102% (inactive). As for `N#Cc1nc(COc2ccc(-c3ccccc3)cc2)oc1NCc1cccnc1`, the binding response (% of control) is 153% [activator] (active). The figure for `COc1ccc(/C(O)=C2\C(=O)C(=O)N(Cc3ccco3)C2c2ccc(OC)cc2OC)cc1` (configuration not stated) is 99.5% (inactive); for `CCOc1ccccc1Oc1cn[nH]c1-c1ccc(OC)cc1O` it is 99% (inactive). For `CCCCOC(=O)Cn1c(=N)n(CCN(CC)CC)c2ccccc21`, the binding response (% of control) was 184% [activator] (active). In the case of `O=C(COC(=O)/C=C/c1ccc2c(c1)OCO2)NC1CCS(=O)(=O)C1` (configuration not stated) it was 104% (inactive); in that of `O=C(NC1CCc2ccccc21)C12CN(Cc3ccccc3)CC1C(c1cccc([N+](=O)[O-])c1)=NO2` (configuration not stated), 99.7% (inactive); in that of `CCCNC(=S)NC1CC2CCCC(C1)N2CC(C)C` (configuration not stated), 99.3% (inactive). The figure for `CCN(CC)CCn1cnc2c1c(=O)n(CCOC(=O)c1cc(OC)c(OC)c(OC)c1)c(=O)n2C` is 155% [activator] (active); for `CC(=O)c1ccc(NC(=S)N(Cc2ccccc2)C(C)C2CC2)cc1` (configuration not stated) it is 106% (inactive).

With `COc1ccc(CNC(=O)C2CCC(CNc3c(N4CCOCC4)c(=O)c3=O)CC2)cc1` (configuration not stated), the binding response (% of control) was 106% (inactive). Consider `Cc1ccsc1/C=N/Nc1ccc(Cl)nn1`, for which the binding response (% of control) was 108% (inactive). The figure for `CCOC(=O)C1=C(C)NC(=O)N(C(C)=O)C1c1ccc(Cl)cc1` (configuration not stated) is 115% (inactive). As to `C#CCOCCOCCOCCNc1nc(N2CCN(C(=O)[C@H](CCC(=O)O)n3cc(C(N)CO)nn3)CC2)nc(N2CCN(C(=O)[C@H](CCCCN)n3cc(C(N)CC(C)C)nn3)CC2)n1` (some centres not stated), the binding response (% of control) is 104% (inactive).

For `CCOC(=O)NNc1cc(C(F)(F)F)ccn1`, the binding response (% of control) is 169% [activator] (active). The figure for `C#CCOCCOCCOCCNc1nc(N2CCN(C(=O)[C@H](CCC(=O)O)n3cc(C(N)CO)nn3)CC2)nc(N2CCN(C(=O)[C@H](CCCCN)n3cc(C(N)[C@H](C)CC)nn3)CC2)n1` (some centres not stated) is 102% (inactive); for `COc1ccc(C2CC(c3ccccc3)Nc3ncnn32)cc1` (configuration not stated) it is 99.7% (inactive); for `CCCCCCCCCOC1OC(CO)C(O)C(O)C1NC(C)=O` (configuration not stated) it is 98.8% (inactive). Turning to `COc1ccccc1-n1cn[nH]c1=S`, the binding response (% of control) was 98.6% (inactive). For the compound `NS(=O)(=O)c1ccc(Nc2nc(-c3ccccc3)cs2)cc1`, the binding response (% of control) was 106% (inactive).

`CCCn1nnnc1NC(=O)COc1ccc(Cl)cc1C`: the binding response (% of control) is 22.6% (active).

Consider `Cc1[nH]c2ccccc2c1/C=N/NC(=O)CNC(=O)c1ccc2c(c1)OCO2`, for which the binding response (% of control) is 111% (inactive).

As to `Cc1nc(N)[nH]c(=O)c1Oc1cccc(C(F)(F)F)c1`, the binding response (% of control) is 99.6% (inactive). Take `COC(=O)CNc1nc(Cl)nc(N2CCC(C)CC2)n1`: the binding response (% of control) is 101% (inactive). In the case of `COc1ccc(C(=O)COC(=O)c2ccc3ccccc3n2)cc1`, the binding response (% of control) is 36.8% (active). For `CCOc1ccccc1NC(=O)CCN1CCN(S(=O)(=O)c2ccc(OC)cc2)CC1`, the binding response (% of control) is 97% (inactive).

Take `COc1cc(C2/C(=C(\O)c3ccc4c(c3)CC(C)O4)C(=O)C(=O)N2Cc2ccco2)ccc1O` (configuration not stated): the binding response (% of control) was 18.3% (active). The figure for `CCC(=O)Nc1nc(OC)cc(OC)n1` is 102% (inactive).

Regarding `CCOc1cc(NC(=O)c2ccccn2)c(OCC)cc1NC(=O)c1ccc(OC)cc1`, the binding response (% of control) is 102% (inactive). Consider `O=C(OCC1O[C@@H](OC(=O)c2cc(O)c(O)c(O)c2)[C@@H](OC(=O)c2cc(O)c(O)c(O)c2)[C@@H](OC(=O)c2cc(O)c(O)c(O)c2)[C@@H]1OC(=O)c1cc(O)c(O)c(O)c1)c1cc(O)c(O)c(O)c1` (some centres not stated), for which the binding response (% of control) is 1.38% (active).

In the case of `CC(NC(=O)C1CCC(CNc2c(N3CCOCC3)c(=O)c2=O)CC1)c1ccccc1` (configuration not stated), the binding response (% of control) was 99.8% (inactive).

For the compound `[O-][n+]1c2c(nn1-c1ccc(Cl)c(Cl)c1)-c1nonc1CC2`, the binding response (% of control) was 106% (inactive).

For the compound `CCCCC1=CC2=CC(=O)C(C)(OC(=O)CC)C(=O)C2=CN1CCCOC(C)C` (configuration not stated), the binding response (% of control) is 96% (inactive). `CCN(CC)CCN1C(=O)C(=O)/C(=C(/O)c2ccc(OC)c(OC)c2)C1c1ccccn1` (configuration not stated): the binding response (% of control) was 99.2% (inactive).

Consider `O=C(Nc1ccn(Cc2ccccc2)n1)c1cccc(F)c1`, for which the binding response (% of control) is 97.8% (inactive). Turning to `Cc1ccc(-c2c[n+](=O)c3c(n2[O-])CCC3)cc1`, the binding response (% of control) is 101% (inactive). For the compound `CC(C)C(NS(=O)(=O)c1cccs1)C(=O)Nc1nc(C(C)(C)C)cs1` (configuration not stated), the binding response (% of control) is 99% (inactive). In the case of `Cc1cc(C)cc(N(CC(=O)Nc2c(C)n(C)n(-c3ccccc3)c2=O)S(C)(=O)=O)c1` it was -43.6% (active); in that of `COc1ccccc1CCNC(=O)c1cnccn1`, 97.6% (inactive). On to `CCN(CC)S(=O)(=O)c1ccc(NC(=O)c2cccnc2Cl)c(NC(=O)c2cccnc2Cl)c1`, for which the binding response (% of control) was 101% (inactive). Turning to `Cc1cccc(NC(=O)CSc2nnc(CCNC(=O)OC(C)(C)C)o2)c1C`, the binding response (% of control) was 93.8% (inactive).

As to `O=C(CN1CCCCCC1)N1c2ccccc2Sc2ccc(C(F)(F)F)cc21`, the binding response (% of control) was 89.3% (inactive).

Regarding `NC(=O)CSc1c[nH]c2ccccc12`, the binding response (% of control) is 30% (active). Consider `O=C(COc1ccc(/C=N/NC(=O)c2ccc(O)cc2)cc1)Nc1ccc([N+](=O)[O-])cc1`, for which the binding response (% of control) was 103% (inactive). As to `COC(=O)c1c(C)oc(C)c1S(=O)(=O)NCc1ccc(Cl)cc1`, the binding response (% of control) was 98.2% (inactive). Consider `C=CCC1(CC=C)CCCN1C(=O)CC1C(=O)NCCN1Cc1ccccc1OC` (configuration not stated), for which the binding response (% of control) is 102% (inactive).

On to `CCC(C)NC(=O)Cn1nc(C(F)(F)F)c2c1CCC2` (configuration not stated), for which the binding response (% of control) is 101% (inactive). For `CCNC(=O)CC1C(=O)N(c2ccc(F)cc2)C(=O)N1CCc1sccc1C` (configuration not stated), the binding response (% of control) is 99.7% (inactive).

In the case of `COc1ccc(Cl)cc1C(=O)NNC(=O)c1nc2nc(C)cc(C)n2n1`, the binding response (% of control) is 103% (inactive). `Cc1ccc(N2C(=O)C3C(c4ccccc4)(C2=O)C3(c2ccccc2)c2ccccc2)cc1` (configuration not stated): the binding response (% of control) was 8.37% (active). The figure for `CC(NC(=O)C(=O)Nc1nccs1)c1ccccc1` (configuration not stated) is 94.3% (inactive); for `COCCCNC(=S)N(Cc1ccccc1)Cc1ccc(F)cc1` it is 106% (inactive). In the case of `Fc1ccccc1/C=N/n1c(-c2cccnc2)n[nH]c1=S` it was 102% (inactive); in that of `CC(Nc1nc(N2CCN(CCO)CC2)nc2ccccc12)c1ccccc1` (configuration not stated), 100% (inactive).

For `O=S(=O)(c1ccccc1)N(CC(O)CN1CCCCC1)c1ccccc1` (configuration not stated), the binding response (% of control) is 103% (inactive).

Consider `O=C(NNC1=C(C(=O)C(F)(F)F)CCC1)c1ccncc1`, for which the binding response (% of control) is 86.6% (inactive). Turning to `COC(=O)[C@H]1Cc2cnoc2C[C@]1(C)C(=O)O`, the binding response (% of control) was 101% (inactive). As for `CS(=O)(=O)c1sc(C(=O)NC(=S)Nc2ccc(OC(F)(F)F)cc2)c2c1C=CCC2`, the binding response (% of control) was 113% (inactive).
